# Screening results from PubChem BioAssay.
# In the library only some 3.1% were active in any assay of this set; here they are far more common.
# KKLEB tox: cytotoxicity in KKLEB CF airway cells, primary screen, cytotoxicity control for CF NF-kB inhibitor project, cell-based, uHTS, fluorescence assay plates | KKLEB CF airway cells viability, ATPlite luminescence, overnight; active compounds read low; cells stimulated with P. aeruginosa culture filtrate | activity change (cytotoxicity), % at 5 µM | 0.36% of 360,000 active | AID 602141, 2011;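 active = corrected activity change at or below -50% at 5 µM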
# HIF-2a inh: HIF-2a reporter inhibitors, primary screen, luminescence, 786-0 RCC cells. 0.72% of 360,000 active. inhibition, % at 18.8 µM. AID 624352, 2012. 786-0 RCC cells HIF-2a reporter, luciferase luminescence, overnight;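 active = inhibition of the luminescence signal of 40% or more relative to plate controls, in a single-dose primary screen at 18.75 µM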
# PPC-1+TRAIL kill: compounds killing PPC-1 cancer cells with TRAIL present, primary screen, TRAIL potentiator project, ATPLite luminescence, uHTS; PPC-1 cells + TRAIL, ATPLite viability luminescence; cell killing (% activity), % at 4 µM or 5 µM; 0.41% of 220,000 active; AID 1443, 2008;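 active = cell killing above 50% in the first pass at 4 µM, then a duplicate retest at 5 µM averaging 50% or more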;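 also: plate controls were cells with TRAIL plus DMSO for no effect and medium-only wells lacking cells for full effect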
# CF NFkB block: inhibitors of PAF-induced NF-kB signaling, primary screen, cell-based, GFP fluorescence, uHTS | KKLEB NF-kB-GFP reporter, GFP fluorescence overnight | inhibition, % at 5 µM | 0.86% of 360,000 active;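 active = at least 50% inhibition at 5 µM, scaled per plate between neutral and stimulator controls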;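 also: PAF is a Pseudomonas aeruginosa culture filtrate used as stimulus; plate controls were PAF-stimulated DMSO wells for no effect and unstimulated DMSO wells for full effect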
# Peg3 promoter: Peg3 promoter-driven luciferase inhibitors, primary screen, cell-based, HeLa, luciferase luminescence; AID 588405, 2011; inhibition, % at 20 µM; HeLa PEG-Prom luciferase reporter, overnight; 1.7% of 360,000 active;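 active = inhibition of at least 50% at 20 µM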
# C8 TRAIL sens: viability loss with TRAIL in NB7+C8 cells, primary screen, TRAIL sensitizer project, cell-based, ATPlite luminescence; inhibition (viability loss, TRAIL sensitization), % at 10 µM; 1% of 360,000 active;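 active = compounds causing at least 50% loss of cell viability in the single-dose screen, relative to plate controls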
# Numbers without * were called inactive; x = not tested or not shown.
SMILES,KKLEB tox,HIF-2a inh,PPC-1+TRAIL kill,CF NFkB block,Peg3 promoter,C8 TRAIL sens
Cc1nc2c(ccc3nc(NC(=O)c4ccc5c(c4)OCCO5)sc32)s1,-53.3*,-172.9,46.5,14.3,-4.6,79.8*
CCOC(=O)/C=C/C(=O)OCC(=O)Nc1ccc(OC)c(Cl)c1,5.9,3.5,-8.2,-10.8,13.3,0.2
CCOC(=O)c1cc2c(C)n(-c3ccc(C)cc3)c(C)c2ccc1=O,-20.7,-202.9,-4.2,1.8,-188.3,58.7*
COc1ccc(NC(=O)CN(C)C(=O)/C=C/c2ccc(S(=O)(=O)N3CCCCCC3)cc2)cc1,-17.3,13.6,x,26.1,52.1*,11.7
CC(C)C[C@H]1CN=C(Nc2ccccc2)N1CC1CCC(C(C)(C)C)CC1 (stereo partly drawn),-41.3,4.3,x,43.2,103.2*,25.9
COc1cc2c(cc1OC)-c1nnc(C)n1C1(CCCC1)C2,0.8,3.8,0.5,-18.6,15.8,-6.6
CCCNC(=O)c1cc(C2CCCCN2S(C)(=O)=O)on1 (stereo not drawn),-0.2,-2.2,x,14.7,-13.3,19.7
COc1ccc(-c2cc3c(=O)n(CC(=O)N4CCCCC4)ncn3n2)cc1,-5.9,-73.7,x,-5.6,-112.2,16.1
CN1C[C@@H]2[C@@H]3C(=O)N(C)C(=O)[C@@H]3[C@](Cc3ccccc3)(C1=O)N2C(=O)c1ccc(F)cc1,-7.1,-19.6,x,-5.4,-42.2,-1.1
Clc1ccccc1Nc1nnc(-c2ccncc2)s1,-26.8,-10.1,64.5*,27.5,-32.0,60.4*
CCc1ccc(NC(=O)C2CCN(S(=O)(=O)c3ccc4[nH]c(=O)ccc4c3)CC2)cc1,5.6,7.3,x,-32.4,5.8,3.2
COc1ccc(C[C@H]2CN3C(=NC[C@H]3Cc3ccccc3)N2CCNC(=O)c2ccc(C)c(Br)c2)cc1,-9.2,4.9,47.7,32.7,94.7*,38.8
CN1C(=O)CCC(CCC(=O)O)(c2ccccc2O)C1=O (stereo not drawn),-0.1,15.5,x,1.9,7.2,12.6
O=C(Nc1ccc2ccccc2n1)c1ccccc1,7.0,-240.7,x,-1.0,-268.4,37.9
CC(C)(C)CN1C(=O)C(=O)NC[C@@H]1CC1CCCCC1,x,7.4,x,x,x,4.7
CC1=NN(c2nc(N)nc(/C(C#N)=C/c3ccc([N+](=O)[O-])o3)n2)C(C)(C)C1,-69.2*,1.7,x,-6.4,102.1*,79.5*
CNC1=C(N(C(C)=O)c2ccc(Br)cc2)C(=O)c2ccccc2C1=O,-62.5*,60.2*,68.2*,75.6*,101.6*,92.2*
COC(=O)c1cc(S(=O)(=O)Nc2cccc(-c3cnco3)c2)oc1C,4.4,13.6,x,-14.5,12.9,-5.3
CCC(C)(C)NC(=O)c1ccc(Sc2nncn2C)c([N+](=O)[O-])c1,-13.4,12.7,16.4,13.5,5.5,-4.3
Cc1nn(CC(=O)NCCCN2CCN(Cc3ccccc3)CC2)c(=O)c2cc(-c3ccccc3)nn12,3.3,2.6,x,-3.1,-5.0,-2.7
CCc1nc2ccccc2c(C(=O)OCC(=O)Nc2cccc(S(=O)(=O)N3CCOCC3)c2)c1C,1.2,11.3,-2.4,4.8,76.8*,49.7*
CC[C@@H](C)[C@H](C(CC(=O)N1CCCC1[C@@H](OC)[C@H](C)C(=O)N[C@H](Cc1ccccc1)c1nccs1)OC)N(C)C(=O)[C@H](NC(=O)[C@@H](C(C)C)N(C)C)C(C)C (stereo partly drawn),-27.9,20.8,x,62.5*,-9.6,4.6
CCOC(=O)CN1N=C(/C=C/c2ccc(C)cc2)CCC1=O,2.1,-39.1,9.8,-7.0,-26.4,-2.0
O=C1NC(=S)S/C1=C\C=C\c1ccc([N+](=O)[O-])o1,-39.8,82.3*,23.9,93.2*,104.3*,14.3
COc1cccc(-n2c(N)c(C(=O)Nc3c(C)n(C)n(-c4ccccc4)c3=O)c3nc4ccccc4nc32)c1,-27.0,7.6,6.1,18.6,59.6*,23.8
SMILES,KKLEB tox,HIF-2a inh,PPC-1+TRAIL kill,CF NFkB block,Peg3 promoter,C8 TRAIL sens
Cc1cc(Cl)ccc1NC(=O)/N=C1/NC(=O)CS1,16.1,-10.1,x,-9.6,-24.5,-13.1
CN1CCN(c2ccc(S(=O)(=O)N3CCCCC3)cc2NC(=O)/C=C/c2ccc(Cl)c([N+](=O)[O-])c2)CC1,-13.1,6.1,x,23.9,104.4*,9.1
O=C(COc1ccccc1)Nc1cccc(-c2nc3cc4ccccc4cc3[nH]2)c1,-36.1,-300.2,37.2,9.3,-17.9,64.2*
O=C(Nc1ccc(C(F)(F)F)cc1)c1ccccc1-n1cnnn1,-4.4,7.3,x,12.5,10.3,5.4
Cc1cccc(N2CCN(C(=O)c3ccc4nccnc4c3)CC2C)c1 (stereo not drawn),5.6,4.0,x,18.9,-1.6,2.1
COc1ccc(C(=O)N/C(=C/c2cccnc2)C(=O)N2CCN(C)CC2)cc1OC,6.8,8.2,x,-19.6,6.4,2.7
COc1ccccc1/C=C/C=N/n1c(-c2cc(-c3ccccc3)n[nH]2)n[nH]c1=S,21.1,-41.1,9.9,0.3,-41.0,58.2*
O=C(CSc1nc(=O)n(CCN2CCOCC2)c2c1CCCC2)Nc1ccc(F)cc1F,-11.5,13.5,x,-7.9,9.3,15.5
COc1ccc(-c2cc3nc(-c4ccccc4)cc(N4CCN(C(=O)c5ccoc5)CC4)n3n2)cc1,3.7,-9.2,x,-4.2,54.7*,18.7
Cc1cccc(NC(=O)Nc2cccc(C#N)c2)n1,6.2,-306.7,6.6,15.8,-82.1,5.4
Cc1cc(NC(=O)c2ccc(Cl)cc2)cc(C)c1OCC(=O)N1CCOCC1,11.0,-150.8,x,12.7,-169.9,53.9*
C[C@H](CO)N1C[C@H](C)[C@@H](CN(C)Cc2ccc(F)cc2)Oc2ncc(Br)cc2C1=O,-0.3,3.0,x,-18.0,5.5,-6.0
Cc1ccc(S(=O)(=O)N(C(=O)c2ccco2)c2cc3sc(=O)oc3c3ccccc23)cc1,-28.0,2.0,32.4,63.9*,10.9,-4.4
COc1ccccc1NC(=O)Nc1nc(C(N)Cc2ccc(Cl)cc2)cs1 (stereo not drawn),-6.8,10.9,x,5.7,106.2*,10.1
Cn1nc(C(F)(F)F)c(/C=N/OC(=O)c2ccccc2)c1SCc1ccccc1Cl,2.6,-64.7,8.9,26.6,52.8*,1.5
Cc1nnc(Sc2cc(NCCCO)c([N+](=O)[O-])c3nonc23)s1,6.2,32.2,3.6,-7.2,56.1*,6.9
Cc1ccc(/C=C2/C(=O)ON=C2c2ccccc2)o1,-1.8,68.4*,13.4,11.3,50.1*,-7.0
Nc1nn(-c2ccccc2)c(N)c1N=Nc1ccc2c(c1)OCO2,-19.5,-248.7,11.6,9.4,-273.5,20.1
Cc1nn(CC(=O)Nc2ccc(Cl)cc2)c(=O)c2cc(-c3ccccc3)nn12,10.6,12.7,x,2.2,-6.4,-0.8
Cc1ccccc1C(=O)Nc1nnc(SCC(=O)NC2CC2)s1,-4.3,-35.7,x,-3.9,-104.7,53.2*
O=CNc1cc(-c2ccc(C(=O)NC3CC3)cc2)cn2c(-c3ccccc3)cnc12,-17.2,-52.4,x,22.6,60.6*,5.3
